The list is not random: actives were taken first. Their share in the collection is about 12%.
BAZ2B block = qHTS Assay for Inhibitors of BAZ2B | Potency, µM (titrated, usually from 114 µM), actives largely listed as inhibitors | Bromodomain adjacent to zinc finger domain protein 2B (Homo sapiens), Q9UIF8 | AlphaScreen BAZ2B-H3K14Ac peptide displacement | actives 4.4% (n = 360,000) | AID 504333, 2011; also: nearly all actives have a fitted effect of over 60% in size
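BAZ2B (50 nM) with biotin-H3(5-23)K14Ac peptide (50 nM) in PBS pH 7.4, 0.01% Tween-20, preformed 30 min, then compound 30 min at room temperature; top concentration 110uM. AlphaScreen streptavidin donor/nickel chelate acceptor beads (10 ug/mL final), 20 min dark, signal read.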
JMJD2A Tudor inh = qHTS Assay for Inhibitors of JMJD2A-Tudor Domain | Lysine-specific demethylase 4A (Homo sapiens), O75164 | Potency, µM (series often up to 114 µM), hits mostly inhibitors | actives 4.4% (n = 390,000) | AID 504339, 2011 | AlphaScreen JMJD2A-Tudor / H3K4me3 peptide binding; also: nearly all actives have a fitted effect of over 50% in size
HP1b chromo inh = HTS for Inhibitors of HP1-beta Chromodomain Interactions with Methylated Histone Tails | Chromobox protein homolog 1 (Homo sapiens), P83916 | AlphaScreen HP1-beta / biotin-H3K9me3 peptide binding | Potency, µM (series often up to 114 µM), actives largely listed as inhibitors | actives 0.56% (n = 390,000) | AID 540317, 2011; also: nearly all actives have a fitted effect of over 70% in size
Target sequence (P83916 whole entry, looked up): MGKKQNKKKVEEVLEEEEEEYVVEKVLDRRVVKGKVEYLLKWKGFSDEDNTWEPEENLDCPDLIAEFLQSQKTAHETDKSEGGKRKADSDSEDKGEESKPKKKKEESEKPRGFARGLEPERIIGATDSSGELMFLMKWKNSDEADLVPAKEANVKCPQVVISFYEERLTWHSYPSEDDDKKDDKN
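AlphaScreen: HP1-beta (50 nM) preformed 30 min with biotin-H3(1-18)K9me3 peptide (50 nM) in PBS pH 7.4, 0.01% Tween-20. Compound added for 30 min at RT, then streptavidin donor/nickel chelate acceptor beads (10 ug/mL) for 30 min.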
G9a inh = qHTS Assay for Inhibitors of Histone Lysine Methyltransferase G9a; Histone-lysine N-methyltransferase EHMT2 (Homo sapiens), Q96KQ7; G9a H3K9 monomethylation, AlphaScreen, 2 h; Potency, µM (series often up to 102 µM), actives largely listed as inhibitors; actives 8.8% (n = 350,000); AID 504332, 2011; also: nearly all actives have a fitted effect of over 75% in size
Target sequence (Q96KQ7 913-1193 limits assumed): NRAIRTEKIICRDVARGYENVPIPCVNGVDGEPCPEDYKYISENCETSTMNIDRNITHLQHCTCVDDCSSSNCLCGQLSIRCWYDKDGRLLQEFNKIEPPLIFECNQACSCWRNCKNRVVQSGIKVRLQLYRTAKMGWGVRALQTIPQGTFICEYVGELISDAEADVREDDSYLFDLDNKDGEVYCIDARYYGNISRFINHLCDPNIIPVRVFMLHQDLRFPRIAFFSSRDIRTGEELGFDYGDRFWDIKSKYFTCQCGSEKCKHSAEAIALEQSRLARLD
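Quantitative HTS format: methyltransferase activity on a biotin-tagged H3K9 peptide is measured by AlphaScreen, using a rabbit anti-monomethyl-H3K9 antibody with streptavidin donor and anti-IgG acceptor beads. Final levels are 20 nM enzyme, 500 nM peptide, 20 uM SAM; 2 h RT.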
Sfp PPTase inh = qHTS Assay for Inhibitors of Bacillus subtilis Sfp phosphopantetheinyl transferase (PPTase). 4'-phosphopantetheinyl transferase ffp (Bacillus subtilis), Q9F4F7. Biochemical Sfp PPTase activity, qHTS. Potency, µM, usual class: inhibitors. actives 3.5% (n = 310,000). AID 1490, 2009;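 also: the enzyme is Sfp with the accession as filed and its product quenches rhodamine fluorescence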
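Fluorescence-quenching assay: 15 nM Sfp-PPTase preincubated 15 min at room temperature with compound, then 5 uM rhodamine-CoA and 12.5 uM BHQ-2-labelled YbbR peptide added. Fluorescence (ex 525/em 598 nm) read at start and after 30 min; difference gives rate.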
A number is an active result; i = inactive; ? = inconclusive; nt = no result given; [ ] = dose if it differs, or a comment. Calls follow the shape of the dose curve; as a rule, active = well fitted curve in the direction sought with a large enough effect; inconclusive = small, poorly fitted or top-dose-only effect, or another doubt; inactive = no such curve, though single readings can be large; an effect the other way counts as inactive or inconclusive.

SMILES | BAZ2B block | JMJD2A Tudor inh | HP1b chromo inh | G9a inh | Sfp PPTase inh
CCCCN(C(=O)CCCSc1nc2ccccc2[nH]1)c1c(N)n(Cc2ccccc2)c(=O)[nH]c1=O | i | i | i | 10µM | i
CN1CCCC2(CCN(C(=O)c3cccc(F)c3)CC2)C1 | nt | nt | nt | i[12.7 µM] | i
COC(=O)c1sc2cccc(F)c2c1S(=O)(=O)N1CCN(c2cccc(OC)c2)CC1 | i | i | i | i | nt
O=C(CN1C(=O)COc2ccc(S(=O)(=O)N3CCCC3)cc21)N1CCN(c2ccc(F)cc2)CC1 | ? | i | i | i | nt
COc1ccccc1N1CCN(C(=O)CSc2nnc(C)n2C2CC2)CC1 | nt | i | i | nt | nt
CC(=O)N(c1ccccc1)c1nc(/C=C/C(=O)O)cs1 | i | i | i | i | i
Cc1ccc(-c2nc3c(c(SCC(=O)Nc4cccc(C(=O)O)c4)n2)Cc2cccc(C)c2O3)cc1 | 7.1µM | 3.2µM | ? | 10µM | nt
Cc1cccc(NC(=O)CSc2cn[nH]n2)c1 | i | i | i | 39.8µM | i
CCn1c(=O)cc(OCC(=O)O)c2ccccc21 | i | i | i | i | i
O=C(NC(=S)Nc1ccc(N2CCCCC2)cc1)c1cccs1 | 14.1µM | 35.5µM | 39.8µM | 14.1µM | ?
COCCSc1ccccc1C(=O)Nc1nncs1 | i | i | i | 25µM | i
C/C(=N\NC(=O)c1ccccc1O)C1CC1 | i | i | i | i | i
Cc1noc(C)c1C(=O)Nc1nc2ccc(F)cc2s1 | i | i | i | i[12.7 µM] | nt
CCOc1ccc(NC(=O)CCc2c(C)nc3cc(-c4ccc(Cl)cc4)nn3c2C)cc1 | i | i | i | 0.71µM | nt
CC1CCN(CCOc2cccc(Br)c2)CC1 | 56.2µM | 7.94µM | ? | 7.94µM | ?
CCc1ccc(NC(=O)Nc2cccs2)cc1 | ? | i | i | 10µM | 50µM
CC(C)[C@H](NC(=O)c1ccccc1Cl)C(=O)Nc1nc(-c2ccccn2)cs1 | 31.6µM | 44.7µM | i | i | ?
Cc1ccc(S(=O)(=O)NC(C)C(=O)NC2CC2)cc1 (stereo not drawn) | i | i | i | 79µM | i
COc1ccc(N2CCN(C(=O)c3nc(-c4ccc(Cl)cc4)n4c3CCCCC4)CC2)cc1 | 45µM | 35µM | ? | 11µM | nt
O=C(OCc1nc2scc(-c3ccccc3)c2c(=O)[nH]1)c1ccco1 | i | i | i | ? | nt
Cc1cccc(CN2CCC(C(N)=O)CC2)c1 | i | i | i | i | i
CS(=O)(=O)c1ccc2nc(NC(=O)CCNC(=O)c3ccc([N+](=O)[O-])cc3)sc2c1 | i | i | i | 39.8µM | nt
Cc1ccc(NCCC(=O)c2cccs2)cc1C | ? | 56.2µM | ? | 31.6µM | i
Cc1ccc(S(=O)(=O)NCC(c2ccco2)N2CCc3ccccc32)cc1 (stereo not drawn) | ? | ? | i | 40µM | nt
COc1ccc(S(=O)(=O)Nc2ccc(S(=O)(=O)N3CCOCC3)cc2)cc1C | i | i | i | i | i
SMILES | BAZ2B block | JMJD2A Tudor inh | HP1b chromo inh | G9a inh | Sfp PPTase inh
COc1ccc(-c2nncnn2)cc1 | 45µM | ? | i | ? | i
CC1(OC(=O)CCc2ccccc2)C(=O)C=C2C=C(c3ccsc3)OC=C2C1=O (stereo not drawn) | 50µM | nt | nt | ? | i
O=C(Nc1ccc2c(c1)OCO2)c1cccc2c1C(=O)N(Cc1cccnc1)C2 | 50.1µM | ? | i | i[12.7 µM] | i
Cc1ccc(N2CCN(C(=O)N3CCOCC3)CC2)cc1C | i | i | i | ? | i
CCN1C(=O)c2ccc(C(=O)Nc3ccc4c(c3)OCO4)cc2C1=O | i | i | i | i | i
CCn1c2ccccc2c2cc(/C=N/n3cnnc3)ccc21 | i | i | i | i | i
